Consider 63 molecules from PubChem BioAssay AID651658 (Broad Institute, 2012).

About 5,100 (1.5%) of roughly 340,000 compounds were called active. For the sample, actives were picked, then their nearest neighbours and some compounds at random. Values without a mark were called inactive.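 How the source made its calls: active means mean Tm shift, scaled 0 neutral to 100 positive control, at about 1.3% or above, every replicate too (limit read from the data); inconclusive means no clear call, values can overlap the other calls; inactive means the rest.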

In the assay the target is Fibroblast growth factor 22 (Homo sapiens) (UniProt Q9HCT0). As to the kind of experiment: FGF22 ligand-induced thermal stabilization – biophysical, thermal shift, single point, FGF22 synaptogenesis inhibitor project, primary screen (AID 651658). Conditions: recombinant FGF22 thermal shift, SYPRO orange fluorescence; at 9.99 µM; stronger effect = higher value; percent of sucrose octasulfate shift, DMSO zero.
Sequence of Fibroblast growth factor 22 (Homo sapiens) (Q9HCT0 whole entry, looked up): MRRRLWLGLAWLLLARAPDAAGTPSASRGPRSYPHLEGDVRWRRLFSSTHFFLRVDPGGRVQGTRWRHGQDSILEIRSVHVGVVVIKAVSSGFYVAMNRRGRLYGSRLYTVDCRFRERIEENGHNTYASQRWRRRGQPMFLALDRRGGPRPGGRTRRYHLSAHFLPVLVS
Regarding `CO[C@H]1CN(C)C(=O)c2cc(NC(=O)Nc3cccc(F)c3)ccc2OC[C@@H](C)N(C)C[C@H]1C`, the activity (Tm shift, normalised) is 0.028%.
In the case of `CCCC#Cc1cnc2c(c1)C(=O)N([C@@H](C)CO)C[C@@H](C)[C@@H](CN(C)Cc1ccccc1F)O2` it was -0.354%; in that of `Cc1ccc2[nH]cc(CCNC(=O)c3ccc([N+](=O)[O-])cc3)c2c1`, 43.1% (active).
`O=C(N/N=C/c1c[nH]c2ccccc12)c1cc2ccccc2o1`: the activity (Tm shift, normalised) is 2.21% (active).
In the case of `COc1ccc2c3c([nH]c2c1)[C@H](CO)N(C(=O)C1CCCCC1)CC31CCN(C(=O)c2ccncc2)CC1`, the activity (Tm shift, normalised) was -0.034%.
`O=C(COc1ccc([N+](=O)[O-])cc1)Nc1cccc(C(=O)Nc2ccccc2C(=O)O)c1`: the activity (Tm shift, normalised) was 1.4% (active).
For the molecule `O=C(C[C@H]1CC[C@H]2[C@@H](COC[C@H](O)CN2S(=O)(=O)c2cccc(Cl)c2)O1)Nc1ccccc1`, the activity (Tm shift, normalised) was 1.27% (active).
As for `O=C(N[C@H]1C=C[C@@H](CC(=O)N2CCCCC2)O[C@@H]1CO)c1ccc2c(c1)OCO2`, the activity (Tm shift, normalised) is -0.043%.
The same measure for `CCCNC(=O)N1CC(=O)N2[C@H](CO)[C@H](c3ccc(C#Cc4cccc(OC)c4)cc3)[C@H]2C1`: 0.3%; for `Cc1noc(C)c1S(=O)(=O)Nc1ccc2c(c1)C(=O)N([C@@H](C)CO)C[C@@H](C)[C@H](CN(C)C(=O)NC(C)C)OCCCC[C@@H](C)O2`: -0.227%; for `C[C@H]1CCCCO[C@@H](CN(C)C(=O)Cc2ccccc2)[C@@H](C)CN([C@@H](C)CO)C(=O)c2cc(NC(=O)c3ccccc3)ccc2O1`: -0.058%.
As for `CC(=O)Cc1nsc(NC(=O)c2ccc(Cl)cc2Cl)n1`, the activity (Tm shift, normalised) was 44.2% (active).
On to `O=C(Cc1cccnc1)N[C@H]1CC[C@H](CCn2cc(-c3ccccc3F)nn2)O[C@H]1CO`, for which the activity (Tm shift, normalised) is 8.31% (active).
Turning to `CO[C@@H]1CN(C)C(=O)c2ccc(NC(=O)NC(C)C)cc2OC[C@H](C)N(Cc2ccc(-c3ccccn3)cc2)C[C@H]1C`, the activity (Tm shift, normalised) was 0.425%.
The same measure for `O=C1C=C(c2ccccc2)CCC1`: 43.9% (active).
The same measure for `COc1ccc2c3c([nH]c2c1)[C@@H](CO)N(C(=O)C1CC1)CC31CCN(Cc2nccs2)CC1`: 0.119%.
In the case of `C[C@H]1CN([C@@H](C)CO)S(=O)(=O)c2ccc(C3=CCCC3)cc2O[C@H]1CN(C)C(=O)Cc1ccncc1` it was 0.421%; in that of `CC1=CC2=NC(=O)/C(=C/c3coc4ccccc4c3=O)C(=N)N2O1`, 0.039%.
For the molecule `CC(C)NC(=O)N(C)C[C@H]1OCCCC[C@H](C)Oc2ccc(NC(=O)CCC(F)(F)F)cc2C(=O)N([C@@H](C)CO)C[C@@H]1C`, the activity (Tm shift, normalised) was -0.59%.
For the molecule `O=C(Cc1ccncc1)N[C@@H]1CC[C@H](CCn2cc(-c3ccccc3F)nn2)O[C@H]1CO`, the activity (Tm shift, normalised) is 0.128%.
In the case of `C[C@H]1CCCCO[C@H](CN(C)CC2CC2)[C@@H](C)CN([C@@H](C)CO)C(=O)c2cc(NC(=O)CCC(F)(F)F)ccc2O1` it was 0.058%.
The same measure for `COc1ccc2c3c(n(C)c2c1)[C@@H](CO)N(C(=O)NC1CCCC1)CC31CCN(C(C)=O)CC1`: -0.236%.
The same measure for `Cc1ccc(S(=O)(=O)NC2CCCCCC2)cc1`: 43% (active); for `Cc1ccc(NC(=O)CSc2nnc(CNC(=O)c3ccccc3F)o2)cc1Cl`: 0.074%; for `C[C@H]1CN([C@@H](C)CO)S(=O)(=O)c2ccc(-c3ccccc3F)cc2O[C@H]1CN(C)C(=O)C1CC1`: 0.047%.
Take `O=C(Cc1ccncc1)N[C@H]1CC[C@H](CCn2cc(-c3ccccc3F)nn2)O[C@@H]1CO`: the activity (Tm shift, normalised) is 0.035%.
In the case of `CN(C)C(=O)C[C@@H]1CC[C@H]2[C@@H](COC[C@H](O)CN2S(=O)(=O)c2ccccc2)O1` it was -0.015%; in that of `O=C(CN(CC1CCCO1)C(=O)CNS(=O)(=O)c1ccc(F)cc1)NCc1ccco1` (stereo not drawn), 43.2% (active); in that of `CC(=O)N1CCN(C(=O)C2(NC(=O)Nc3ccc(C)cc3)CCCCC2)CC1`, -0.042%.
In the case of `C(=N\Nc1ccc2ccccc2n1)/c1ccc2c(c1)OCO2`, the activity (Tm shift, normalised) was 41.5%.
With `COc1cccc(CNC(=O)C[C@@H]2C=C[C@@H](NC(=O)C3CCC3)[C@@H](CO)O2)c1`, the activity (Tm shift, normalised) was 0.068%.
As to `O=C(CN1C(=O)S/C(=C\c2ccccc2F)C1=O)NCCCn1ccnc1`, the activity (Tm shift, normalised) was -0.15%.
In the case of `CNC(=O)C[C@H]1C(=O)N(Cc2ccccc2)C[C@@H]1CSC`, the activity (Tm shift, normalised) was 0.23%.
The same measure for `Cc1ccc2[nH]c(=O)c(CN3CCCCC3)c(-c3ccccc3)c2c1`: 43.2% (active); for `C[C@H](CO)N1C[C@H](C)[C@@H](CN(C)C(=O)c2cnccn2)Oc2ncc(-c3ccccc3F)cc2C1=O`: -0.163%; for `O=C(NCc1ccccc1)[C@H]1CCCN1C(=O)[C@H]1CCCN1C(=O)N1CCOCC1`: 0.083%.
`O=C(c1cccnc1)N1CC2(C1)[C@@H](c1ccccc1)[C@H](CO)N2C(=O)C1CCC1`: the activity (Tm shift, normalised) is -0.239%.
In the case of `C[C@@H]1CCCCO[C@H](CN(C)S(=O)(=O)c2cccs2)[C@@H](C)CN([C@@H](C)CO)C(=O)c2cc(NC(=O)NC3CCCCC3)ccc2O1` it was -0.096%; in that of `COc1ccccc1C1CCN(c2ccc([N+](=O)[O-])cn2)CC1`, 0.136%; in that of `COc1ccc(NC(=O)N[C@@H]2CC[C@H](CC(=O)NC3CCC3)O[C@H]2CO)cc1`, -0.109%.
With `O=C1C=CCCN1C(=O)/C=C/c1ccc(F)cc1`, the activity (Tm shift, normalised) is 1.39% (active).
Consider `CCCNC(=O)C[C@H]1CC[C@@H]2[C@H](COC[C@H](O)CN2S(=O)(=O)c2ccccc2F)O1`, for which the activity (Tm shift, normalised) was -0.049%.
On to `CN1C(=O)c2cc(NC(=O)c3ccc4c(c3)OCO4)ccc2OC[C@@H]2O[C@H](CC(=O)O)CC[C@H]21`, for which the activity (Tm shift, normalised) is 0.218%.
On to `CCCN(C)C[C@@H]1OCCCC[C@@H](C)Oc2ccc(NS(=O)(=O)c3c(C)noc3C)cc2C(=O)N([C@H](C)CO)C[C@@H]1C`, for which the activity (Tm shift, normalised) was -0.518%.
In the case of `COc1cccc(-c2ccc3c(c2)[C@@H]2[C@@H](CCN2S(=O)(=O)C2=NC(C)C=N2)[C@@H](CO)N3C)c1` (stereo partly drawn) it was -0.294%; in that of `O=C(C[C@@H]1C[C@H]2c3cc(NC(=O)NC4CCCC4)ccc3O[C@H]2[C@@H](CO)O1)NC1CCCCC1`, -0.272%.
For the molecule `O=C(C[C@@H]1CC[C@@H](NC(=O)Nc2ccc(F)cc2)[C@@H](CO)O1)NCCN1CCCC1`, the activity (Tm shift, normalised) is -0.38%.
Take `CC(C)NC(=O)N1[C@@H]2c3ccc(-c4ccc(F)cc4)c(=O)n3C[C@@H]2[C@@H](CO)[C@@H]1C(=O)N1CCOCC1`: the activity (Tm shift, normalised) was -0.32%.
As for `CNC[C@@H]1Oc2ccc(NC(=O)C3CCCCC3)cc2CC(=O)N([C@@H](C)CO)C[C@H]1C`, the activity (Tm shift, normalised) is 0.125%.
With `C[C@H]1CN([C@@H](C)CO)C(=O)Cc2cc(N(C)C)ccc2O[C@@H]1CN(C)S(=O)(=O)c1ccc(F)cc1`, the activity (Tm shift, normalised) is -0.149%.
Regarding `COCc1[nH]nc2c1C(c1ccccc1)N(c1ccccc1)C2=O` (stereo not drawn), the activity (Tm shift, normalised) was -0.061%.
The same measure for `CN1CCCc2nc(-c3ccccc3)ccc21`: 42.2%; for `COCC(=O)Nc1ccc2c(c1)OC[C@H](C)N(C)C[C@@H](C)[C@@H](OC)CN(C)C2=O`: 38% (active); for `CN1[C@H](C(=O)N2CCc3ccccc3C2)[C@@H](CO)[C@@H]2Cn3c(ccc(-c4cncnc4)c3=O)[C@@H]21`: 0.086%.
The same measure for `COc1ccccc1-n1c(SCC(=O)Nc2ccc(Cl)cc2)nc(O)c(Cc2ccccc2)c1=O`: 43.9% (active); for `Cc1cc2ccccn2c1C(=O)c1cccc(F)c1`: -0.141%; for `COCC(=O)Nc1ccc2c(c1)C(=O)N(C)[C@@H]1CC[C@H](CC(=O)NCC3CC3)O[C@H]1CO2`: 0.038%.
As to `CNS(=O)(=O)c1ccc(C(=O)NCC(=O)NCCc2ccc3c(c2)OCCO3)cc1`, the activity (Tm shift, normalised) was 0.051%.
Regarding `O=C(NCc1cccnc1)C(=O)Nc1nc(-c2ccccc2)cs1`, the activity (Tm shift, normalised) was 0.205%.
The same measure for `NS(=O)(=O)c1ccc2nc(NC(=O)C3=COCCO3)sc2c1`: -0.051%; for `COc1cccc(S(=O)(=O)N2C[C@@H](O)COC[C@H]3O[C@@H](CC(=O)N4CCOCC4)CC[C@@H]32)c1`: -0.291%; for `C[C@@H]1CCCCO[C@@H](CN(C)C(=O)Nc2ccc(C(F)(F)F)cc2)[C@H](C)CN([C@@H](C)CO)C(=O)c2cc(N(C)C)ccc2O1`: -1.45%.
Turning to `C[C@H](CO)N1C[C@H](C)[C@H](CN(C)S(=O)(=O)c2cccs2)OCCCC[C@H](C)Oc2ccc(NC(=O)CCCN(C)C)cc2C1=O`, the activity (Tm shift, normalised) is -0.21%.
